PubChem BioAssay (EPA / NIEHS)
Calls of active or inactive are those of the source. The calls were made as follows: active = hit-call score of the fitted dose curve at least 0.9, where 1 is the maximum; inactive = score below 0.9.

Key:
[1] = read-out: Transforming growth factor beta 1 (TGFb1), TGFB1 (gene 7040); assay: BSK_KF3CT_TGFb1: BioMAP Diversity Plus: KF3CT Assay for Transforming growth factor beta 1 (TGFb1) Biomarker Activity (AID 2283072); conditions: primary human keratinocytes with fibroblasts; actives raise or lower the signal
Outline: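 Primary human skin cells (keratinocytes, foreskin fibroblasts) were co-cultured, exposed to test chemical and sampled at 24 h. TGF-b1 levels were measured by ELISA and fitted bidirectionally relative to DMSO.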

[2] = read-out: C-C motif chemokine 2 (Homo sapiens) (UniProt P13500); assay: BSK_KF3CT_MCP1: BioMAP Diversity Plus: KF3CT Assay for Monocyte Chemoattractant Protein 1 (MCP1/CCL2) Biomarker Activity (AID 2283073); conditions: primary human keratinocytes with fibroblasts; actives raise or lower the signal
Outline: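 ELISA read-out of MCP-1, 24 h post-dose, in primary human skin keratinocytes co-cultured with fibroblasts. Parallel SRB staining monitors cytotoxicity; changes fitted both directions relative to DMSO.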

[3] = read-out: Matrix Metallopeptidase 9 (MMP9), MMP9 (gene 4318); assay: BSK_KF3CT_MMP9: BioMAP Diversity Plus: KF3CT Assay for Matrix Metallopeptidase 9 (MMP9) Biomarker Activity (AID 2283074); conditions: primary human keratinocytes with fibroblasts; actives raise or lower the signal;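 as to AC50: MMP9 protein level quantified by ELISA in the co-culture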
Outline: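 Human keratinocyte/foreskin fibroblast co-culture; compound added; 24 h; MMP-9 by ELISA; bidirectional fit vs DMSO baseline.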

[4] = read-out: urokinase plasminogen activator (uPA), PLAU (gene 5328); assay: BSK_KF3CT_uPA: BioMAP Diversity Plus: KF3CT Assay for urokinase plasminogen activator (uPA) Biomarker Activity (AID 2283075); conditions: primary human keratinocytes with fibroblasts; actives raise or lower the signal
Outline: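 ELISA readout of uPA, analyzed for signal gain or loss relative to DMSO, from a human primary keratinocyte–foreskin fibroblast co-culture measured 24 h after chemical treatment.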

[5] = read-out: CD40, CD40 (gene 958); assay: BSK_LPS_CD40: BioMAP Diversity Plus: LPS Assay for CD40 Biomarker Activity (AID 2283076); conditions: primary human HUVEC with PBMC; actives raise or lower the signal
Outline: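 In the LPS system of human endothelial cells with peripheral blood mononuclear cells, CD40 levels were read by ELISA 24 h post-treatment. Signal changes in either direction were fitted against the DMSO baseline, with parallel SRB protein staining.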

[6] = read-out: E-selectin (Homo sapiens) (UniProt P16581); assay: BSK_LPS_Eselectin: BioMAP Diversity Plus: LPS Assay for Eselectin Biomarker Activity (AID 2283077); conditions: primary human HUVEC with PBMC; actives raise or lower the signal
Outline: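 E-selectin ELISA on LPS-stimulated endothelial cell/PBMC co-cultures, read 24 h post-treatment; gains and losses fitted against DMSO. Parallel SRB staining (0.1% SRB after 10% TCA fixation, 560 nm) flags overt cytotoxicity.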

[7] = read-out: Interleukin-8 (IL8), CXCL8 (gene 3576); assay: BSK_LPS_IL8: BioMAP Diversity Plus: LPS Assay for Interleukin-8 (IL8) Biomarker Activity (AID 2283078); conditions: primary human HUVEC with PBMC; actives raise or lower the signal
Outline: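 ELISA read-out of IL-8 after 24 h chemical treatment of LPS-activated endothelial/PBMC human primary co-cultures. Changes either up or down relative to DMSO; overt cytotoxicity checked by sulforhodamine B staining in parallel wells.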

[8] = BSK_LPS_SRB: Viability Assessment in the BioMAP Diversity Plus: LPS Assay (AID 2283079); conditions: primary human HUVEC with PBMC;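 also: total protein by sulforhodamine B absorbance as a cytotoxicity measure; measured one day after compound addition; fitted in both directions against DMSO so loss or gain of signal counts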
Outline: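 SRB viability endpoint: cells fixed with 10% TCA, stained with 0.1% SRB, read at 560 nm, 24 h post-dose. HUVEC/PBMC co-culture; signal change in either direction scored relative to DMSO.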

[9] = read-out: Interleukin-1 alpha (IL1a), IL1A (gene 3552); assay: BSK_LPS_IL1a: BioMAP Diversity Plus: LPS Assay for Interleukin-1 alpha (IL1a) Biomarker Activity (AID 2283080); conditions: primary human HUVEC with PBMC; actives raise or lower the signal
Outline: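 Readout is IL-1a level by ELISA, 24 h post-dose, fitted as gain or loss relative to DMSO. System: LPS-activated human primary co-culture of vascular endothelium and peripheral blood mononuclear cells, with parallel SRB total-protein cytotoxicity.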

[10] = read-out: Monocyte Chemoattractant Protein-1 (MCP1), CCL2 (gene 6347); assay: BSK_LPS_MCP1: BioMAP Diversity Plus: LPS Assay for Monocyte Chemoattractant Protein-1 (MCP1) Biomarker Activity (AID 2283081); conditions: primary human HUVEC with PBMC; actives raise or lower the signal;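 as to AC50: secreted MCP-1 protein quantified by ELISA in culture supernatant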
Outline: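 Secreted MCP-1 read by ELISA at 24 h post-dosing in an LPS-activated co-culture of endothelial cells with peripheral blood mononuclear cells. Fits run in both directions, DMSO as baseline; parallel SRB staining tracks overt cytotoxicity.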

[11] = BSK_LPS_PGE2: BioMAP Diversity Plus: LPS Assay for Prostaglandin E2 (PGE2) Biomarker Activity (AID 2283082); conditions: primary human HUVEC with PBMC; actives raise or lower the signal;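 as to AC50: secreted prostaglandin E2 measured by ELISA in LPS-stimulated co-culture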
Outline: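 LPS-activated HUVEC/PBMC co-culture; cmpd dosed, 24 h; PGE2 by ELISA; bidirectional fit vs DMSO; SRB (0.1%, TCA-fixed, 560 nm) in parallel plates for overt cytotox.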

[12] = read-out: Macrophage colony-stimulating factor (MCSF), CSF1 (gene 1435); assay: BSK_LPS_MCSF: BioMAP Diversity Plus: LPS Assay for Macrophage colony-stimulating factor (MCSF) Biomarker Activity (AID 2283083); conditions: primary human HUVEC with PBMC; actives raise or lower the signal
Outline: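 Bidirectional fitting against DMSO was applied to M-CSF levels read by ELISA at 24 h post-dose. The system pairs human umbilical vein endothelium with peripheral blood mononuclear cells; parallel SRB staining tracked cytotoxicity.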

[13] = read-out: Tissue Factor, F3 (gene 2152); assay: BSK_LPS_TissueFactor: BioMAP Diversity Plus: LPS Assay for Tissue Factor Biomarker Activity (AID 2283084); conditions: primary human HUVEC with PBMC; actives raise or lower the signal
Outline: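 Compound was added to an endothelial cell/PBMC co-culture, and after 24 h tissue factor (CD142) was read by ELISA. Gain or loss of signal was fitted against a DMSO baseline, and parallel SRB staining (560 nm) tracked overt cytotoxicity.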

[14] = read-out: Tumor necrosis factor (Homo sapiens) (UniProt P01375); assay: BSK_LPS_TNFa: BioMAP Diversity Plus: LPS Assay for Tumour Necrosis Factor alpha (TNFa) Biomarker Activity (AID 2283085); conditions: primary human HUVEC with PBMC; actives raise or lower the signal
Outline: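 Read-out is ELISA of TNFa in primary human endothelial cell–PBMC co-cultures at 24 h after compound. Activity in either direction was fitted against DMSO.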

[15] = read-out: Vascular cell adhesion molecule 1 (VCAM1), VCAM1 (gene 7412); assay: BSK_LPS_VCAM1: BioMAP Diversity Plus: LPS Assay for Vascular cell adhesion molecule 1 (VCAM1) Biomarker Activity (AID 2283086); conditions: primary human HUVEC with PBMC; actives raise or lower the signal
Outline: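 HUVEC + PBMC co-culture, LPS system; compound 24 h; VCAM-1 by ELISA; bidirectional fit vs DMSO control; parallel SRB (0.1%, TCA-fixed, 560 nm) for cytotoxicity.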

[16] = read-out: CD38, CD38 (gene 952); assay: BSK_SAg_CD38: BioMAP Diversity Plus: SAg Assay for CD38 Biomarker Activity (AID 2283087); conditions: primary human HUVEC with PBMC; actives raise or lower the signal
Outline: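 Human HUVEC plus PBMC co-culture stimulated with superantigen; CD38 measured by ELISA 24 h after chemical dosing. Fluorescence read-out, bidirectional fit against DMSO; cytotoxicity tracked in parallel by SRB and Alamar Blue.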

[17] = read-out: CD40, CD40 (gene 958); assay: BSK_SAg_CD40: BioMAP Diversity Plus: SAg Assay for CD40 Biomarker Activity (AID 2283088); conditions: primary human HUVEC with PBMC; actives raise or lower the signal
Outline: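 CD40 is measured by fluorescence ELISA in an endothelial/PBMC primary human co-culture at 24 h post-dose. Fitting is bidirectional, DMSO baseline. Parallel SRB staining (560 nm) flags cytotoxicity.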

[18] = read-out: CD69, CD69 (gene 969); assay: BSK_SAg_CD69: BioMAP Diversity Plus: SAg Assay for CD69 Biomarker Activity (AID 2283089); conditions: primary human HUVEC with PBMC; actives raise or lower the signal;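 as to AC50: cell surface CD69 protein quantified by ELISA with fluorescence detection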
Outline: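 Primary human vascular co-culture (umbilical vein endothelium with peripheral blood mononuclear cells) exposed to test chemical for 24 h. CD69 levels quantified by fluorescence ELISA; DMSO served as negative control for bidirectional fitting.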

[19] = read-out: E-selectin (Homo sapiens) (UniProt P16581); assay: BSK_SAg_Eselectin: BioMAP Diversity Plus: SAg Assay for Eselectin Biomarker Activity (AID 2283091); conditions: primary human HUVEC with PBMC; actives raise or lower the signal
Outline: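 Cell-surface E-selectin is read by ELISA at 24 h in the SAg co-culture of HUVEC and PBMC. Curves are fitted in both directions relative to DMSO. Parallel SRB total-protein staining tracks overt toxicity.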

[20] = read-out: Monocyte Chemoattractant Protein-1 (MCP1), CCL2 (gene 6347); assay: BSK_SAg_MCP1: BioMAP Diversity Plus: SAg Assay for Monocyte Chemoattractant Protein-1 (MCP1) Biomarker Activity (AID 2283090); conditions: primary human HUVEC with PBMC; actives raise or lower the signal
Outline: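 MCP-1 levels in the endothelial–PBMC SAg co-culture were quantified by ELISA at 24 h post-dosing; both increases and decreases versus DMSO scored. Cytotoxicity monitored by SRB total protein in parallel cultures.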

Measured: AC50

E-selectin (Homo sapiens), sequence (P16581 whole entry, looked up): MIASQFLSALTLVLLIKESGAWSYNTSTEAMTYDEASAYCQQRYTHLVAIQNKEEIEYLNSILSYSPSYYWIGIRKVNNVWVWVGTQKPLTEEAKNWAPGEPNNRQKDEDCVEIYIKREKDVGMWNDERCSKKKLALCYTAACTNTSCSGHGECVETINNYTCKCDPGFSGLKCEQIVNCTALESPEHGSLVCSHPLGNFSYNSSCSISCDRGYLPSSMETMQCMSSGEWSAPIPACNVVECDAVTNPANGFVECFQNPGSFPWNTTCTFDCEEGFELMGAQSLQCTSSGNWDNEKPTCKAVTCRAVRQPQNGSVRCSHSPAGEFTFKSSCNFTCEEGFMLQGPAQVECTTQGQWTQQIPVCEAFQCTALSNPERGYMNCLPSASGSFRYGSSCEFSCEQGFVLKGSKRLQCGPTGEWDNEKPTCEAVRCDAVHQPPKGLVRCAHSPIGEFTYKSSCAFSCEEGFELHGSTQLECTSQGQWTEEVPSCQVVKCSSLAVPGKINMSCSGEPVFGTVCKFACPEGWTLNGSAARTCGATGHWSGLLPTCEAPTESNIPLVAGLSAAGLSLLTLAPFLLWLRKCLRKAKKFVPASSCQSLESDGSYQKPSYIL
Tumor necrosis factor (Homo sapiens), sequence (P01375 whole entry, looked up): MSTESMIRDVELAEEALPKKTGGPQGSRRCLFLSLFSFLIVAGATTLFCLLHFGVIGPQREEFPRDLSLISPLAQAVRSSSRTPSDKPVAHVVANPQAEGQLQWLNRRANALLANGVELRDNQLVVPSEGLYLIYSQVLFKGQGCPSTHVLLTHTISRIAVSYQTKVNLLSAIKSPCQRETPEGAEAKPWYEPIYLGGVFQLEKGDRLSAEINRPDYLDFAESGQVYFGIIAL

COCN(COC)c1nc(N(COC)COC)nc(N(COC)COC)n1
not listed: [20]
inactive: all other assays above

CCCCC(CC)C(=O)O (configuration not stated)
not listed: [20]
inactive: all other assays above

Cc1[nH]nc2c1N=C(c1ccccc1Cl)c1cc([N+](=O)[O-])ccc1N2
active: [3] 4.48 µM | [5] 4.82 µM | [6] 6.04 µM | [7] 7.23 µM | [8] 2.08 µM | [9] 4.2 µM | [10] 5.17 µM | [11] 2.36 µM | [12] 3.38 µM | [13] 4.61 µM | [14] 4.86 µM | [15] 3.99 µM | [16] 5.77 µM | [17] 4.7 µM | [18] 3.81 µM | [20] 3.44 µM | [19] 4.48 µM
inactive: [1] | [2] | [4]

Oc1cc2ccccc2cc1O
inactive: all assays above

CC[N+](CC)(CC)Cc1ccccc1
not listed: [20]
inactive: all other assays above
